According to PubChem BioAssay (NCATS):
Results filed as inconclusive are left out. Where a call stands in place of a potency, no number is given. Calls of active or inactive are those of the source. Calls follow the shape of the dose curve; as a rule, active = well fitted inhibition curve with a large enough effect; inconclusive = small, poorly fitted or top-dose-only effect; inactive = flat fitted curve, though single readings scatter.

What was measured:
Test in all cases: qHTS profiling for inhibitors of Plasmodium falciparum proliferation (AID 504749); also: nearly all actives have a fitted effect of over 60% in size
Settings in all cases: P. falciparum in erythrocytes, SYBR Green DNA, 72 h; series mostly up to 28.7 µM
CP260 = tested on: CP260
In short: (§1)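 In a 72 h erythrocytic culture (37 C, humidified, 5% CO2) at 2.5% hematocrit and 0.3% starting parasitemia, compounds were tested; SYBR Green I in detergent lysis buffer stained parasite DNA overnight.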

CP262 = tested on: CP262
In short: as §1

CP265 = tested on: CP265
In short: as §1

CP266 = tested on: CP266
In short: as §1

CP268 = tested on: CP268
In short: as §1

CP269 = tested on: CP269
In short: as §1

CP286 = tested on: CP286
In short: as §1

CP291 = tested on: CP291
In short: as §1

CP297 = tested on: CP297
In short: as §1

CP305 = tested on: CP305
In short: as §1
Potency is read from the fitted curve at half-maximal effect.

SMILES	Potency (CP260)	Potency (CP262)	Potency (CP265)	Potency (CP266)	Potency (CP268)	Potency (CP269)	Potency (CP286)	Potency (CP291)	Potency (CP297)	Potency (CP305)
Clc1ccc(Cl)cc1	inactive	inactive	inactive	inactive	inactive	inactive	inactive	inactive	inactive	inactive
C[C@H]1CC[C@@H]2[C@@H](C)[C@H]3[C@H](C[C@H]4[C@@H]5CC=C6CC(O[C@@H]7O[C@H](CO)[C@H](O)[C@H](O[C@@H]8O[C@H](CO)[C@@H](O)[C@H](O)[C@H]8O)[C@H]7O[C@H]7O[C@@H](C)[C@H](O)[C@@H](O)[C@H]7O)CC[C@]6(C)[C@H]5CC[C@]34C)N2C1 (some centres undefined)	inactive	inactive	inactive	inactive	inactive	inactive	inactive	inactive	inactive	inactive
ClCC1CO1 (centres undefined)	inactive	inactive	inactive	inactive	inactive	inactive	inactive	inactive	inactive	inactive
CC1CCC(C(C)C)C(OC(=O)c2ccccc2N)C1 (centres undefined)	inactive	inactive	inactive	inactive	inactive	inactive	inactive	inactive	inactive	inactive
[O]=[Cd]	inactive	inactive	inactive	inactive	inactive	inactive	inactive	inactive	inactive	inactive
O=[N+]([O-])c1ccc(F)c([N+](=O)[O-])c1	inactive	inactive	inactive	inactive	inactive	inactive	inactive	inactive	inactive	inactive
CCNC(C)Cc1cccc(C(F)(F)F)c1 (centres undefined)	inactive	inactive	inactive	inactive	inactive	inactive	inactive	inactive	inactive	inactive
CC(N)Cc1ccc(O)cc1 (centres undefined)	inactive	inactive	inactive	inactive	inactive	inactive	inactive	inactive	inactive	inactive
O=CC=O	inactive	inactive	inactive	inactive	inactive	inactive	inactive	inactive	inactive	inactive
N#CN	inactive	inactive	inactive	inactive	inactive	inactive	inactive	inactive	inactive	inactive
O[C@H]1[C@H]2[C@H](O)CCCN2C[C@H]1O	inactive	inactive	inactive	inactive	inactive	inactive	inactive	inactive	inactive	inactive
FC(F)OC(F)(F)C(F)Cl (centres undefined)	inactive	inactive	inactive	inactive	inactive	inactive	inactive	inactive	inactive	inactive
CCON=O	inactive	inactive	inactive	inactive	inactive	inactive	inactive	inactive	inactive	inactive
CCC1(C)CC(=O)NC(=O)C1	inactive	inactive	inactive	inactive	inactive	inactive	inactive	inactive	inactive	inactive
COc1ccc(OC)c(C(O)C(C)N)c1 (centres undefined)	inactive	inactive	inactive	inactive	inactive	inactive	inactive	inactive	inactive	inactive
CCCC(=O)OC(C(Cl)(Cl)Cl)P(=O)(OC)OC (centres undefined)	inactive	inactive	inactive	inactive	inactive	inactive	inactive	inactive	inactive	inactive
CN1C2CCC1CC(OC(c1ccccc1)c1ccc(Cl)cc1)C2 (centres undefined)	7.94 µM (active)	5.36 µM (active)	8.91 µM (active)	13.5 µM (active)	9.53 µM (active)	9.53 µM (active)	5.01 µM (active)	12 µM (active)	8.49 µM (active)	12 µM (active)
O=C(O)C(Cl)(Cl)Cl	inactive	inactive	inactive	inactive	inactive	inactive	inactive	inactive	inactive	inactive
CC(C)(O)C1C2OC(=O)C1C1(O)CC3OC34C(=O)OC2C14C (centres undefined)	inactive	inactive	inactive	inactive	inactive	inactive	inactive	inactive	inactive	inactive
c1csc(C2(N3CCCCC3)CCCCC2)c1	inactive	inactive	inactive	inactive	inactive	inactive	inactive	inactive	inactive	inactive
[O]=[Cr](=[O])([OH])[O][Cr](=[O])(=[O])[OH]	11.2 µM (active)	inactive	inactive	inactive	inactive	inactive	inactive	inactive	inactive	inactive
S=C=S	inactive	inactive	inactive	inactive	inactive	inactive	inactive	inactive	inactive	inactive
O=[N+]([O-])C(Br)(CO)CO	inactive	inactive	inactive	inactive	inactive	inactive	inactive	inactive	inactive	inactive
CCC(N)Cc1c[nH]c2ccccc12 (centres undefined)	inactive	inactive	inactive	inactive	inactive	inactive	inactive	inactive	inactive	inactive

SMILES	Potency (CP260)	Potency (CP262)	Potency (CP265)	Potency (CP266)	Potency (CP268)	Potency (CP269)	Potency (CP286)	Potency (CP291)	Potency (CP297)	Potency (CP305)
CC(=O)OO	inactive	inactive	inactive	inactive	inactive	inactive	inactive	inactive	inactive	inactive
CCCCNCC(O)c1ccc(O)cc1 (centres undefined)	inactive	inactive	inactive	inactive	inactive	inactive	inactive	inactive	inactive	inactive
O=C1CC[C@@]2(O)C3Cc4ccc(O)c5c4C2(CCN3CC2CC2)[C@H]1O5 (some centres undefined)	inactive	inactive	inactive	inactive	inactive	inactive	inactive	inactive	inactive	inactive
Cn1sc(Cl)cc1=O	inactive	inactive	inactive	inactive	inactive	inactive	inactive	inactive	inactive	inactive
CNC(=O)OCC[N+](C)(C)C	inactive	inactive	inactive	inactive	inactive	inactive	inactive	inactive	inactive	inactive
O=Cc1ccco1	inactive	inactive	inactive	inactive	inactive	inactive	inactive	inactive	inactive	inactive
CCC(=O)O[C@@](Cc1ccccc1)(c1ccccc1)[C@@H](C)CN(C)C	inactive	inactive	inactive	inactive	inactive	inactive	inactive	inactive	inactive	inactive
CCCCCCCCOC(=O)c1ccccc1C(=O)OCCCCCCCC	inactive	inactive	inactive	inactive	inactive	inactive	inactive	inactive	inactive	inactive
O=C(OCCN1CCCCC1)C(O)(c1ccccc1)c1ccccc1	inactive	inactive	inactive	inactive	inactive	inactive	inactive	inactive	inactive	inactive
O=C1CCO1	inactive	inactive	inactive	inactive	inactive	inactive	inactive	inactive	inactive	inactive
C=CCN1CCC23c4c5ccc(O)c4O[C@H]2C(=O)CC[C@@]3(O)C1C5 (some centres undefined)	inactive	inactive	inactive	inactive	inactive	inactive	inactive	inactive	inactive	inactive
CCOC(=O)c1ccccc1C(=O)OCC	inactive	inactive	inactive	inactive	inactive	inactive	inactive	inactive	inactive	inactive
O=c1[nH]c(=O)n(Cl)c(=O)n1Cl	inactive	inactive	inactive	inactive	inactive	inactive	inactive	inactive	inactive	inactive
O=C1CN(O)C(c2ccccc2)=c2cc(Cl)ccc2=N1	inactive	inactive	inactive	inactive	inactive	inactive	inactive	inactive	inactive	inactive
COC1=CC=C2[C@H]3Cc4ccc(OC)c5c4[C@@]2(CCN3C)[C@H]1O5	inactive	inactive	inactive	inactive	inactive	inactive	inactive	inactive	inactive	inactive
O=C/C=C/c1ccccc1	inactive	inactive	inactive	inactive	inactive	inactive	inactive	inactive	inactive	inactive
O=C(NCNC(=O)NC1C(=O)NC(=O)N1CO)NC1C(=O)NC(=O)N1CO (centres undefined)	inactive	inactive	inactive	inactive	–	inactive	inactive	inactive	inactive	inactive
C#CC(C)(O)CC (centres undefined)	inactive	inactive	inactive	inactive	inactive	inactive	inactive	inactive	inactive	inactive
ClC1C(Cl)C(Cl)C(Cl)C(Cl)C1Cl (centres undefined)	inactive	inactive	inactive	inactive	inactive	inactive	inactive	inactive	inactive	inactive
c1cc2c(c(NC3=NCCN3)c1)CCCC2	inactive	inactive	inactive	inactive	–	–	inactive	–	–	–
O=C(NC(=O)c1c(F)cccc1F)Nc1ccc(Cl)c(Oc2ncc(C(F)(F)F)cc2Cl)c1	inactive	inactive	inactive	inactive	inactive	inactive	inactive	inactive	inactive	inactive
ClC=C(Cl)Cl	inactive	inactive	inactive	inactive	inactive	inactive	inactive	inactive	inactive	inactive
C[N+]1(C)C2CCC1CC(OC(=O)c1c[nH]c3ccccc13)C2 (centres undefined)	inactive	inactive	inactive	inactive	inactive	inactive	inactive	inactive	inactive	inactive
